Assay results: PubChem BioAssay AID492956 (The Scripps Research Institute Molecular Screening Center, 2010)
About 3,300 (0.97%) of roughly 340,000 compounds were called active.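 The calls were made as follows: active = inhibition above the mean over all tested compounds plus 3 SD (cut at about 30% in these data); inactive = the rest.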 The list comes from a sample in which actives are over-represented; it also holds similar structures and randomly drawn compounds.

target: Platelet-activating factor acetylhydrolase 2, cytoplasmic (Homo sapiens) (UniProt Q99487); assay: inhibition of cytoplasmic PAF acetylhydrolase 2 – biochemical, fluorescence polarization, human, primary screen (AID 492956); details: recombinant PAFAH2, FP-rhodamine activity probe, at 3.39 µM, stronger effect = higher value;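 also: inhibitors block probe labeling of enzyme so polarization drops; 0% = enzyme with DMSO and 100% = wells lacking PAFAH2 protein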

inhibition, active:
Nc1ccc(C(=O)OCC(=O)NC2CCCc3ccccc32)cc1[N+](=O)[O-] (stereo not drawn) 56.6%, O=C(NC1=CC(=O)c2ccccc2C1=O)c1ccccc1 45.2%, CCCC1OC23CCCCC2C(C#N)(C#N)C1(C#N)C(=N)O3 (stereo not drawn) 35.4%, CC(=O)c1c(C)[nH]c(C(=O)OCC(=O)NCCC(C)C)c1C 30.4%, COc1ccccc1CNC(=O)COC(=O)c1sc(C)nc1C 36.3%, CC(=O)Nc1ccc(NC(=O)COC(=O)c2ccccc2C(=O)c2ccccc2)cc1 32.1%, O=C(COC(=O)c1cccnc1Cl)NC12CC3CC(CC(C3)C1)C2 86.5%, O=C(Nc1ccc(Cl)cc1)C1c2cccc[n+]2CC(=O)N1Cc1ccc2c(c1)OCO2 (stereo not drawn) 43.6%, CC(=O)Oc1ccc(-c2nc3c(C)cccc3c(=O)o2)cc1 40.7%, O=[N+]([O-])c1cc(Cl)cc(/C=N/NC(=S)Nc2cc(S(=O)(=O)N3CCOCC3)ccc2Cl)c1O 85.2%, Cc1ccc(NC(=O)COC(=O)C2C3CC4OC(=O)C2C4C3)cc1Cl (stereo not drawn) 88.2%, Cc1cc(NC(=O)COC(=O)/C=C/c2ccc(C)o2)no1 33.3%, COc1ccccc1Nc1nc(N)nc(CSC(=S)N2CCOCC2)n1 30.8%

inhibition, inactive:
N#Cc1nc(COc2ccc(Cl)cc2)oc1N1CCCC1 -5.85%, O=C(CN1CCc2ccccc2C1)Nc1cccc(S(=O)(=O)N2CCOCC2)c1 5.27%, CCOc1ccc2c(c1)cc(CN(C(=O)CC)C1CCCCC1)c1nnnn12 9.13%, Cc1ccccc1Nc1nc(N)nc(CSc2ccccc2)n1 3.88%, Cc1ccc(NC(=S)Nc2ncccc2C)c(C)c1 -4.32%, C=CCNC(=O)c1sc(SC)cc1-c1ccc(Cl)cc1 2.46%, Cc1cccc(NC(=O)/C=C/c2ccc3c(c2)OCO3)n1 0.78%, Cc1ccc2[nH]c(=O)c(CN(C)S(=O)(=O)c3cccc4nonc34)cc2c1 -8.49%, CS(=O)(=O)Nc1ccccc1C(=O)OCC(=O)NC1CC1 9.45%, NC(=O)C1CCN(Cc2nc3c(Br)cc(Br)cc3c(=O)[nH]2)CC1 -2.66%, CCCCCn1c(=O)[nH]c2cc(C(=O)NCCCN3CCCCC3C)ccc2c1=O (stereo not drawn) -5.12%, O=[N+]([O-])c1ccc(N2CCOCC2)cc1 6.57%, CC(=O)Nc1cccc(C(=O)OCC(=O)Nc2nnc(-c3ccccc3)o2)c1 4.32%, CCCN(CC(=O)Nc1ccccc1C)C(=O)c1ccc2[nH]c3c(c2c1)CC(C)CC3 (stereo not drawn) 8.67%, COc1cccc(NC(=O)CN(C)C(=O)/C=C/c2cc(OC)ccc2OC)c1 1.18%, NNC(=O)C1CC(O)CN1S(=O)(=O)c1ccc(Cl)cc1 (stereo not drawn) -7.58%, O=C(NC1CCCCC1)n1c(=O)oc2cc(S(=O)(=O)N3CCCCC3)ccc21 -3.36%, O=C(COC(=O)c1ccc(F)cc1)NCCCc1ccccc1 21.2%, CCOc1cc(-c2conc2N)cc(OCC)c1OCC -0.29%, Cn1c(=O)c(C(=O)Nc2ncccn2)c(O)c2ccccc21 -2.23%, C/C(=N\NC(=O)CNc1cccc2ccccc12)c1ccc(Br)s1 9.68%, CCc1cccc(C)c1NC(=O)COC(=O)CNC(=O)c1cccs1 5.02%, CCOC(=O)C1C(=O)OC2(CCCC2)C1C(=O)OCC (stereo not drawn) -3.56%, COc1cc(/C=C/C(=O)OCC(=O)NC2CC2)cc(OC)c1OC 9.4%, O=[N+]([O-])c1cc(S(=O)(=O)NCCc2ccccn2)ccc1Cl 4.86%, COc1ccccc1-c1cnn2c(N3CCOCC3)cc(C)nc12 -3.57%, O=C(COC(=O)c1ccccc1)c1ccc2c(c1)OCCO2 2.41%, CC1CCCCN1C(=O)Cn1c(=O)oc2cc(S(=O)(=O)N3CCCCC3)ccc21 (stereo not drawn) 0.32%, O=C(Oc1cccc(NC2=NS(=O)(=O)c3ccccc32)c1)c1ccncc1 -0.09%, COCCNC(=O)/C(C#N)=C/c1nc(N(C)C)n(-c2ccc(F)cc2)c1Cl 1.81%, CCOC(=O)C1=C(C)c2ccccc2OC1(C)C(=O)OCC (stereo not drawn) 0.57%, CC(C)C(=O)NCC(c1cccs1)S(=O)(=O)c1ccc(F)cc1 (stereo not drawn) -6.08%, O=C1NN(c2ccccc2)C(=O)/C1=C/c1ccc(-c2cccc(C(=O)O)c2)o1 24.1%, Cc1ccc(NC(=O)C2CC2)cc1S(=O)(=O)N1CCOCC1 -3.1%, CCOc1ccccc1NC(=O)CCc1nnc2ccc(NCc3ccco3)nn12 3.78%, Cc1cc(F)ccc1NC(=O)C(C)n1c2ccccc2c2nc(=O)cc(C)n21 (stereo not drawn) -0.36%, COc1ccc(S(=O)(=O)N2CCOCC2)cc1NC(=O)CSc1ncnc2ccccc12 0.39%, CC(NC(=O)COC(=O)c1ccc(Cl)cc1O)c1ccc(F)cc1 (stereo not drawn) 11%, COc1ccc(CCNC(=O)CN(C)S(=O)(=O)c2ccc3nc(C)sc3c2)cc1OC -0.36%, O=C(CCNC(=O)c1ccc(Cl)cc1)NC1CCCc2ccccc21 (stereo not drawn) 0.23%, COc1ccc(C2=NN(c3ccccc3)C(c3cccs3)C2)cc1 (stereo not drawn) 6.25%, Cc1ccc(-n2c(C)cc(C(=O)CN3C(=O)C(=O)N(C4CCCC4)C3=O)c2C)cc1 4.94%, OC(CNC1CCCC1)COc1ccc(F)cc1 (stereo not drawn) -6.14%, COc1ccc(SCc2noc(C(=O)NCC3CCCO3)c2C(=O)O)cc1 (stereo not drawn) 0.7%, COc1cc(C)c(C)cc1S(=O)(=O)N1CCCc2ccccc21 -5.07%, COc1ccc(CCn2ccc(O)c(Cc3ccc(Cl)cc3Cl)c2=O)cc1OC -2.38%, COc1ccc(NS(=O)(=O)c2ccc(C)c(C(=O)NCC(c3cccs3)N3CCOCC3)c2)cc1 (stereo not drawn) 7.05%, Cc1noc(C)c1C(=O)N(CC(=O)NC1CCCC1)Cc1ccccc1F 3.06%, CCC1C(C#N)=C(SC)NC2=C1C(=O)CC(C)(C)C2 (stereo not drawn) -6.12%, Cn1c(NN)nc2sc3c(c2c1=O)CCC3 4.91%
